Compound activity deposited in PubChem BioAssay by several laboratories.
Shown are actives, neighbours in structure and some others; about 2.7% of the full set was active somewhere.
Mcl1 Noxa PPI = disrupts binding of human Mcl-1 to Noxa peptide | Q07820 | TR-FRET Mcl-1/Noxa peptide binding, 2 h | inhibition, % at 21.7 µM | actives 1.5% (n = 220,000) | AID 1022;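 active = compounds that cut the protein-peptide binding signal by more than 50% relative to plate controls in a single-dose test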;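 also: His-tagged Mcl-1 with rhodamine Noxa BH3 peptide and terbium anti-His antibody; 0% = Mcl-1 plus Noxa peptide wells and 100% = peptide-only wells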
14-3-3 Bad inh = disrupts binding of bovine 14-3-3 zeta to phospho-Bad peptide. P63103. TR-FRET 14-3-3zeta/Dy647-pBad peptide displacement, 1 h. inhibition, % at 21.7 µM. actives 0.71% (n = 220,000). AID 781;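 active = inhibition above about 70%, limit read from the data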;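 also: 0% = full 14-3-3 plus peptide FRET controls and 100% = background without 14-3-3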
Mcl1 Bid PPI = Mcl-1/Bid interaction inhibition. Q07820. TR-FRET Mcl-1/Bid-Dy647 peptide binding, 1536-well. inhibition, % at 21.7 µM. actives 0.97% (n = 220,000). AID 1021;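 active = compounds that cut the binding signal by more than half at the single screening dose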;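 also: His-tagged Mcl-1 with europium anti-His antibody binding Bid BH3 peptide; 0% = Mcl-1 plus peptide wells and 100% = peptide-only wells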
Mcl-1 Bim block = human Bim-Mcl-1 interaction inhibition | Q07820 | AID 1009 | Bead-based flow cytometry, Bim peptide-Mcl-1 binding | inhibition, % at 10 µM | actives 0.1% (n = 190,000); in the data active = inhibition above about 40%;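 also: 0% = no compound tracer wells and 100% = peptide blocker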
Pf gamet viab = kills late stage P. falciparum gametocytes | P. falciparum stage V gametocytes, ATP luminescence, 24 h | inhibition, % at 10.9 µM | actives 0.065% (n = 150,000) | AID 743093;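 active = inhibition above the mean plus 3 SD of compounds within the control limits, set per campaign, cut at about 38% in these data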;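 also: 0% = DMSO wells and 100% = medium only without gametocytes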
eIF4E-4G inh = inhibitors of eIF4E and eIF4G interaction in translation initiation; TR-FRET eIF4E-eIF4GI(517-606) binding, 2 h; inhibition, % at 21.7 µM; actives 0.37% (n = 220,000);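 active = inhibition above about 30%, limit read from the data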;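 also: 0% = full FRET control wells and 100% = background wells lacking eIF4GI fragment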
* = called active by the depositor; . = no result given; [ ] = dose if it differs, or a comment.

SMILES	Mcl1 Noxa PPI	14-3-3 Bad inh	Mcl1 Bid PPI	Mcl-1 Bim block	Pf gamet viab	eIF4E-4G inh
O=C1C2C3C=CC(C3=C(c3ccccc3)c3ccccc3)C2C(=O)N1CCO (configuration not stated)	14	-11	-2	-8	7	-4
COc1ccc(-c2cc3ccccc3oc2=O)cc1NC(=S)NC(=O)c1ccc2c(c1)OCCO2	-47	77*[fluorescence artefact?]	-3	-4	.	-42
Cc1ccc(CNc2nc(C)nc3sc4c(c23)CCC4)cc1	-16	-16	91*	0	.	4
Cc1ccc(S(=O)(=O)N(CC(=O)N/N=C/c2cccc(Cl)c2)c2cccc3cccnc23)cc1	-18	1	86*	-1	.	-12
CC(C)OCCCNc1ncc2c(n1)CC(c1ccccc1)CC2=O (configuration not stated)	60*	-15	-51	2	-5	1
Cc1cc(/C=N/n2c(COc3ccccc3)nc3ccccc3c2=O)c(O)c([N+](=O)[O-])c1	100*	49	-17	0	-2	11
CC(=O)Nc1ccc(-c2csc(N/N=C\c3ccncc3)n2)cc1	51*	6	-32	.	-3	-3
C[n+]1cccc(C2C(C#N)=C(N)Oc3c2ccc2ccccc32)c1 (configuration not stated)	-1	7	-23	.	10	3
Cc1ccc2nc(SCC(=O)N/N=C/c3ccc(C(=O)O)cc3)cc(C)c2c1	.	.	.	.	-3	.
Cc1ccc(C(C)c2c(C)c([N+](=O)[O-])cc(C)c2[N+](=O)[O-])cn1 (configuration not stated)	.	.	.	.	14	.
O=S(=O)(Nc1cc(Sc2cccc3cccnc23)c(O)c2ccccc12)c1ccccc1	68*	9	-13	2	24	1
COCCSc1ccccc1C(=O)Nc1cc(C)on1	36	-5	-34	-1	.	52*
CN(C)c1ccc(N/C(N)=N/c2nc(C(F)(F)F)cc(C(F)(F)F)n2)cc1	61*	-14	-51	1	11	14
CN(C)c1ccc(NC(=O)c2ccc3c(c2)nnn3C)cc1	61*	-14	-59	0	-2	15
O=C(/C=C/c1ccc(Cl)c([N+](=O)[O-])c1)Nc1ccc(N2CCCC2)cc1	75*	-20	-39	-8	-16	2
C#CCOCCOCCOCCNc1nc(N2CCOCC2)nc(N2CCN(C(=O)Cn3cc(CC(C)O)nn3)CC2)n1 (configuration not stated)	5	31	4	0	.	5
COc1ccc(NCC(=O)N/N=C/c2cc([N+](=O)[O-])ccc2N2CCCC2)cc1	28	-8	-49	0	9	0
CCN(c1ccc(NC(=O)COC(=O)c2cccs2)cc1)C(C)C	87*	-8	-44	0	.	1
CC(C)c1cc(C(=O)N/N=C/c2ccco2)n[nH]1	4	2	-59	-5	9	5
O=C1NC(=NCc2ccccc2)S/C1=C/c1ccc(O)cc1	14	-15	-20	-4	.	-5
Cc1ccc(NC(=O)c2ccc(-n3cccn3)nc2)cc1	4	-11	-12	-4	-5	-3
COC(=O)COc1ccc(S(=O)(=O)Nc2ccc3c(c2)OCO3)cc1Cl	17	12	-34	0	.	3
OC(CNC1CCCc2ccccc21)COc1ccc2ccccc2c1 (configuration not stated)	44	40	52*	-2	6	4
Cc1ccc(CN2C(=O)N/C(=C/c3ccc(-c4ccc(C(=O)O)cc4)o3)C2=O)cc1	66*	20	-58	.	-28	10
CC(C)Sc1cc(N2CCOCC2)nc(-c2ccc(Cl)cc2)n1	-4	7	-1	3	.	0
SMILES	Mcl1 Noxa PPI	14-3-3 Bad inh	Mcl1 Bid PPI	Mcl-1 Bim block	Pf gamet viab	eIF4E-4G inh
CCn1c(=S)[nH]c2scc(-c3cccs3)c2c1=O	13	-3	-51	-6	17	-6
CC(=O)Nc1ccc(S(=O)(=O)NC2(C(F)(F)F)C(=O)Nc3c2c(=O)[nH]c(=O)n3Cc2cccnc2)cc1 (configuration not stated)	56*	1	-79	-2	-9	1
COc1ccc(O)c(-c2cc(-c3cccs3)[nH]n2)c1	3	-7	0	0	-8	0
Nc1c(C(=O)NC2CC2)sc2nc3c(c(-c4ccco4)c12)CC/C3=C/c1ccco1	97*	-8	84*	35	.	27
COc1cccc(OC)c1C(=O)Nc1ccccc1C(=O)N1CCOCC1	-2	4	84*	-2	.	3
CN1CCN(c2ccc([N+](=O)[O-])cc2NC(=O)c2ccccc2)CC1	13	77*	-32	0	.	-6
